Assay outcomes: PubChem, National Center for Advancing Translational Sciences (NCATS)
Hits are enriched below; roughly 0.92% of the tested compounds scored in any of these assays.
WRN helicase inh-1 = WRN helicase (human) inhibition; AID 651768; WRN helicase unwinding, fluorescent forked duplex, kinetic; actives 0.46% (n = 360,000); Q14191; Potency, µM (doses to about 114 µM), hits mostly inhibitors; also: nearly all actives have a fitted effect of over 55% in size
Target sequence (Q14191 whole entry, looked up): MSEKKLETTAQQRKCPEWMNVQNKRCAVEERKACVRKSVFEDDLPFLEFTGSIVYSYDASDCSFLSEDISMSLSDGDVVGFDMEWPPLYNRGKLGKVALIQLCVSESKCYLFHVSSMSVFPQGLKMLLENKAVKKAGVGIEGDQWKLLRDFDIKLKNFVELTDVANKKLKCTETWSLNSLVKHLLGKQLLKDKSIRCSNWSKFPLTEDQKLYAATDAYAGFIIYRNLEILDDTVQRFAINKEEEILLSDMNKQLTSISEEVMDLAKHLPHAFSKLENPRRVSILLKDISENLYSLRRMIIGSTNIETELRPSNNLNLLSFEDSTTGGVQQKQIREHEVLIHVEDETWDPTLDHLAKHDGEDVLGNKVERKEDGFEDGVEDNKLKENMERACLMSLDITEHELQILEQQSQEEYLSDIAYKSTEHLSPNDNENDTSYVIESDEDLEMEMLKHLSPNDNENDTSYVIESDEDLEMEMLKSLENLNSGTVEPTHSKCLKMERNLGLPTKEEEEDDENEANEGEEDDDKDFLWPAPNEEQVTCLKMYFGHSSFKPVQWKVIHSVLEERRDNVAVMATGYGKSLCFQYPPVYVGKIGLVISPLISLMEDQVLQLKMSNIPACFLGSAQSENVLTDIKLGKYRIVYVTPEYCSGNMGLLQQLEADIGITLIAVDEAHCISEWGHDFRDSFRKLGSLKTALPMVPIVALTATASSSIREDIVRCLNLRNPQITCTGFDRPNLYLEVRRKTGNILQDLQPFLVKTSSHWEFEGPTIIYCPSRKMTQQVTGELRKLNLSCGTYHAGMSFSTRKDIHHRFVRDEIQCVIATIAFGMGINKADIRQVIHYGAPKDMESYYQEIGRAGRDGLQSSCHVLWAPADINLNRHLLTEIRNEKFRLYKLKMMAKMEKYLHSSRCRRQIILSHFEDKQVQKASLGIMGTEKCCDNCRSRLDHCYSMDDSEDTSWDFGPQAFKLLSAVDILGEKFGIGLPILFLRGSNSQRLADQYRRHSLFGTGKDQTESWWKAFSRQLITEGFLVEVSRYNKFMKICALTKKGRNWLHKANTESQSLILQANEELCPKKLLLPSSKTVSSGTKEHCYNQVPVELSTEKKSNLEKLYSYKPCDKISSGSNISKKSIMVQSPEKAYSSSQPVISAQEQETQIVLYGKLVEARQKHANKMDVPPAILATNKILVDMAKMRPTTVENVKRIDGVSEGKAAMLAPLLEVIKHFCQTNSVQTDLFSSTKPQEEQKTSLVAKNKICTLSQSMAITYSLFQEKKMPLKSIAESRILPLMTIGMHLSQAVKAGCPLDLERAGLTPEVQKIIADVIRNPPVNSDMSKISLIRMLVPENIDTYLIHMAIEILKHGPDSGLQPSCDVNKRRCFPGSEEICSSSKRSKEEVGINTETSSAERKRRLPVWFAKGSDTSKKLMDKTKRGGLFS
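Kinetic red-fluorescence monitoring (525/598 nm) tracks WRN helicase activity after 100 nM fluorophore-quencher forked duplex and 2 mM ATP are added to 20 nM enzyme pretreated 15 min at room temperature with compound.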
APE1 inh = blocks human APE1 abasic DNA cleavage; Potency, µM (titrated, usually from 65.8 µM), actives largely listed as inhibitors; P27695; recombinant APE1, TAMRA/BHQ-2 abasic DNA cleavage fluorescence; actives 0.35% (n = 350,000); also: nearly all actives have a fitted effect of over 55% in size
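Readout is kinetic fluorescence (ex 525, em 598 nm) from cleavage of 50 nM TAMRA/BHQ-2 THF abasic duplex by 0.75 nM APE1, compound added 15 min beforehand at RT.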
L3MBTL1 inh-1 = L3MBTL1 (human) inhibition | Q9Y468 | AlphaScreen L3MBTL1–H3K9me1 peptide binding | Potency, µM (doses to about 57.1 µM), most hits filed as inhibitors | actives 0.66% (n = 230,000) | AID 485360; also: nearly all actives have a fitted effect of over 60% in size
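Displacement of a biotinylated histone H3(1-15) peptide monomethylated at Lys9 (75 nM) from L3MBTL1 (50 nM) was measured by AlphaScreen after a 30 min room-temperature compound incubation; cefsulodin titration served as intraplate control.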
BLM helicase inh-1 = Bloom syndrome helicase (human) inhibition; P54132; recombinant BLM DNA unwinding, fluorescence dequenching; actives 0.2% (n = 350,000); Potency, µM (titrated, usually from 56.1 µM), usual class: inhibitors; also: nearly all actives have a fitted effect of over 35% in size
RECQ1 inh-1 = inhibitors of human RECQ1 DNA helicase. P46063. RECQ1 DNA unwinding, red fluorescence kinetic read. Potency, µM (titrated, usually from 57.3 µM), most hits filed as inhibitors. actives 0.54% (n = 240,000). AID 2549; also: nearly all actives have a fitted effect of over 30% in size
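RECQ1T1 50 nM; forked duplex (20 bp + 30-nt ss tails) 200 nM, ATP 2 mM final; pH 8.0, 2 mM MgCl2, 2.5 ug/ml poly(dI-dC); 15 min compound preincubation; discontinuous kinetic read over 2 h at RT.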
RECQ1 inh conf = confirmation of human RECQ1 helicase inhibitors; Potency, µM (titrated, usually from 229 µM), hits mostly inhibitors; shares compounds with RECQ1 inh-1; actives 28% (n = 610); RECQ1 helicase DNA unwinding, fluorescence; also: nearly all actives have a fitted effect of over 45% in size
ADP FP counter = displaces ADP in a fluorescence polarization counter-screen for RECQ1 hits. shares compounds with RECQ1 inh-1. ADP fluorescence polarization displacement counterscreen. Potency, µM (doses to about 228 µM), most hits filed as inhibitors. actives 27% (n = 530); also: nearly all actives have a fitted effect of over 45% in size
RECQ1 inh-2 = RECQ1 helicase inhibition confirmed, round 2; actives 15% (n = 1,100); shares compounds with RECQ1 inh-1; Potency, µM (doses to about 119 µM), hits mostly inhibitors; recombinant RECQ1 DNA unwinding, red fluorescence; also: nearly all actives have a fitted effect of over 50% in size
L3MBTL1 inh-2 = L3MBTL1 binding inhibition validated; shares compounds with L3MBTL1 inh-1; actives 91% (n = 500); Potency, µM, actives largely listed as inhibitors; L3MBTL1 methyl-lysine binding inhibition, biochemical qHTS; also: nearly all actives have a fitted effect of over 70% in size
AlphaScreen ctr2 = AlphaScreen signal inhibition, L3MBTL1 hit counter-screen; 500 tested, under 10 active; shares compounds with L3MBTL1 inh-1; Potency, µM (top dose mostly 57.1 µM), most hits filed as inhibitors; AlphaScreen counterscreen, signal inhibition
WRN helicase inh-2 = confirmation of human WRN helicase inhibitors; shares compounds with WRN helicase inh-1; WRN helicase DNA unwinding, fluorescence kinetic; Potency, µM (top dose mostly 57.1 µM), actives largely listed as inhibitors; actives 63% (n = 610); AID 720497; also: nearly all actives have a fitted effect of over 65% in size
TO DNA binding = binds DNA, flagged in WRN inhibitor counterscreen. shares compounds with WRN helicase inh-1. thiazole orange DNA binding displacement, fluorescence. Potency, µM (highest dose often 57.1 µM), hits mostly inhibitors. actives 10% (n = 610);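 also: drop in dye fluorescence marks compound binding to DNA; nearly all actives have a fitted effect of over 60% in size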
BLM helicase inh-2 = BLM helicase inhibition, WRN selectivity check; shares compounds with WRN helicase inh-1; Recombinant BLM helicase DNA unwinding, red fluorescence; Potency, µM (series often up to 57.1 µM), most hits filed as inhibitors; actives 60% (n = 610); AID 720503; also: nearly all actives have a fitted effect of over 60% in size
Numbers stand for hits; . = inactive; ? = inconclusive; / = not tested or not shown; [ ] = dose if it differs, or a comment. Calls follow the shape of the dose curve; as a rule, active = well fitted curve in the direction sought with a large enough effect; inconclusive = small, poorly fitted or top-dose-only effect, or another doubt; inactive = no such curve, though single readings can be large; an effect the other way counts as inactive or inconclusive.

SMILES | WRN helicase inh-1 | APE1 inh | L3MBTL1 inh-1 | BLM helicase inh-1 | RECQ1 inh-1 | L3MBTL1 inh-2 | AlphaScreen ctr2 | WRN helicase inh-2 | TO DNA binding | BLM helicase inh-2 | others
N#Cc1ncc(Cc2ccccc2)nc1C#N | 1.68µM | . | . | . | / | / | / | . | . | .
CC1(C)c2ccccc2N2CCC(=O)NC21/C=C/c1ccco1 (stereo unspecified) | . | . | . | . | ? | / | / | / | / | / | RECQ1 inh-2=.
O=C1CC(c2ccco2)CC(O)=C1C=Nc1cc(Cl)ccc1O (stereo unspecified) | ? | 7.08µM | 35.5µM | . | 22.4µM | / | / | 21.5µM | . | 7.64µM | RECQ1 inh-2=?
CC(=O)Nc1ccc(C(=O)/C=C/c2ccco2)cc1 | ? | . | 32µM | . | . | 9.5 | . | / | / | /
Oc1cccc(-c2nc3ncccn3c2Nc2cccc(C(F)(F)F)c2)c1 | / | / | / | . | / | / | / | / | / | /
NCCCC[C@H](NC(=O)[C@@H]1CCCN1C(=O)[C@@H](N)CCCN=C(N)N)C(=O)N1CCC[C@H]1C(=O)N[C@@H](CCC(N)=O)C(=O)N[C@@H](CCC(N)=O)C(=O)N[C@@H](Cc1ccccc1)C(=O)O | / | . | / | . | . | / | / | / | / | /
Cc1cc(C)n2c(SC/C(O)=C(\C#N)c3nc4ccccc4[nH]3)nnc2n1 | ? | ? | 15.8µM | . | ? | 5.97 | . | / | / | / | RECQ1 inh-2=?
O=C(Oc1c(CN2CCOCC2)cc(Cl)c2cccnc12)c1ccccc1Br | . | . | 32µM | . | . | 24 | . | / | / | /
COc1ccc(-c2nn(-c3ccccc3)cc2/C=C/C(=O)O)cc1[N+](=O)[O-] | . | . | ? | . | ? | / | / | / | / | / | RECQ1 inh-2=.
Cc1nn(CCc2nc(-c3ccco3)cs2)c2[nH]c(=O)cc(C(F)(F)F)c12 | 35µM | ? | 35µM | ? | 14µM | 21 | . | ? | . | 22µM | RECQ1 inh conf=?;ADP FP counter=?;RECQ1 inh-2=?
O=[N+]([O-])c1cc(Cl)ccc1Nc1nc(Nc2ccc(Cl)cc2[N+](=O)[O-])nc(N2CCOCC2)n1 | / | / | / | / | / | / | / | / | / | / | RECQ1 inh conf=.
O=C(c1ccc(=O)oc1)N1CCCc2ccccc21 | ? | 32µM | 18µM | ? | ? | 1.5 | . | 22µM | . | 24µM
Cc1ccc(-c2csc(NC(=O)/C=C/c3ccco3)c2C(=O)O)cc1 | 39.8µM | ? | ? | ? | 22.4µM | / | / | ? | . | ? | RECQ1 inh conf=?;ADP FP counter=.;RECQ1 inh-2=.
Cc1ccc(NC(=O)N/C=C/c2ccco2)cc1 | ? | ? | ? | . | ? | / | / | . | . | 14µM | RECQ1 inh-2=?
O=c1c2c3c(sc2[nH]c(=S)n1Cc1ccco1)CCC3 | ? | ? | 25.1µM | . | 12.6µM | 10.6 | . | / | / | / | RECQ1 inh conf=44.7µM;ADP FP counter=?
COc1cc(NC(=O)CSc2nnc3c(C)cc4cc(C)cc(C)c4n23)c(C(=O)O)cc1OC | . | . | . | . | . | / | / | / | / | /
CC(C)Nc1ccc(Nc2ccnc3cc4ccccc4cc23)cc1 | 35.5µM | ? | 14.1µM | ? | 22.4µM | 21.2 | . | / | / | / | RECQ1 inh conf=22.4µM;ADP FP counter=.
CCc1nnc(NS(=O)(=O)c2ccc(N/C=C\C(=O)c3cccc4ccccc34)cc2)s1 | 27µM | . | . | . | ? | / | / | 24µM | . | 27µM | RECQ1 inh-2=?
COc1cccc(NC(=O)CSC2=Nc3ccccc3N=C(c3ccc(F)cc3)C2)c1 | / | / | / | . | / | / | / | / | / | /
O=C(O)CC(CCc1ccccc1)OC1OC(CO)C(O)C(O)C1O (stereo unspecified) | ? | 0.35µM | / | . | 3.5µM | / | / | 1.7µM | . | 1.5µM | RECQ1 inh conf=.
CN(C)C=Nc1c(I)cc(I)c(CCC(=O)O)c1I | / | / | / | . | / | / | / | / | / | /
O=c1cc(-c2ccccc2)[nH]c2[nH]n(-c3ccccc3)c(=O)c12 | . | . | . | . | . | / | / | / | / | /
CCc1cc2c(=O)c(-c3ccc4c(c3)OCCO4)coc2c(CN2CCCCC2C)c1O (stereo unspecified) | . | . | . | . | ? | / | / | / | / | / | RECQ1 inh-2=.
O=c1c(-c2ccc([N+](=O)[O-])cc2)coc2c(O)c(O)ccc12 | 22µM | ? | / | . | 8.9µM | / | / | 4.8µM | . | 4.3µM | RECQ1 inh-2=?
CCCC1(C(=O)OC)C=C2C(=C(C(C)C)C(=O)C2C)CN1 (stereo unspecified) | / | . | / | . | . | / | / | / | / | /
SMILES | WRN helicase inh-1 | APE1 inh | L3MBTL1 inh-1 | BLM helicase inh-1 | RECQ1 inh-1 | L3MBTL1 inh-2 | AlphaScreen ctr2 | WRN helicase inh-2 | TO DNA binding | BLM helicase inh-2 | others
CCOC(=O)N/N=C1/C[C@@H](O)[C@@H](O)[C@@H]2[C@@H]3C(=O)N([C@@H](C)c4ccccc4)C(=O)[C@H]3CC[C@@H]12 | / | .[12.4 µM] | / | .[12.4 µM] | .[11.5 µM] | / | / | / | / | /
CCN(CC)CCOc1c(Br)ccc2c1sc1nc3n(c(=O)c12)CCC3 | . | . | . | . | ? | / | / | / | / | / | RECQ1 inh-2=.
CCc1cc(=O)oc2cc(C)c(CN3CCCCC3)c(O)c12 | 25.1µM | 22.4µM | 12.6µM | 17.8µM | 10µM | / | / | ? | . | ? | RECQ1 inh conf=?;ADP FP counter=63.1µM;RECQ1 inh-2=.
O=C(CCc1nc2ccccc2s1)NC1CCOC1=O (stereo unspecified) | . | . | ? | . | ? | / | / | / | / | / | RECQ1 inh-2=?
O=C(O)CCC(=O)N1CCc2cc(S(=O)(=O)NCc3cccs3)ccc21 | . | . | . | . | . | / | / | / | / | / | RECQ1 inh conf=.;ADP FP counter=.
COc1ccc(OC)c(N2C(=O)[C@@H]3C(c4ccccc4Cl)=NO[C@@H]3C2=O)c1 | 40µM | ? | 3.5µM | . | 28µM | 3 | . | 22µM | ? | 17µM | RECQ1 inh-2=?
